# Laboratory results reported in the supplement of paper PMC8728848.
# Only a selection was taken, and the strongest signals are over-represented in it overall.
# How the values were obtained:
# Experiment in all cases: glycan array binding signal (z-score within array); higher = stronger binding
# Settings in all cases: glycan notation: IUPAC condensed, linker removed
# Fuc(a1-2)Gal(b1-3)GlcNAc = biological target: Fuc(a1-2)Gal(b1-3)GlcNAc
# How it was run: (§1)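 Glycan array data were curated from 3228 arrays in the Consortium for Functional Glycomics database and kept only where the protein sequence was available. Glycan names were converted to IUPAC-condensed notation, and columns mapping to the same glycan were averaged. The binding signal is a within-array Z-score, averaged across arrays of the same protein sequence at different concentrations or buffers and across linkers. Negative Z-scores can be read as non-binding.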
# [1] = biological target: Fuc(a1-2)Gal(b1-3)GlcNAc(b1-2)Man(a1-3)[Fuc(a1-2)Gal(b1-3)GlcNAc(b1-2)Man(a1-6)]Man(b1-4)GlcNAc(b1-4)[Fuc(a1-6)]GlcNAc
# How it was run: as §1
# [2] = biological target: Fuc(a1-2)Gal(b1-3)GlcNAc(b1-3)Gal(b1-4)Glc
# How it was run: as §1
# [3] = biological target: Fuc(a1-2)Gal6S(b1-3)GlcNAc
# How it was run: as §1
# [4] = biological target: Fuc(a1-2)[Gal(a1-3)]Gal(b1-4)GlcNAc(b1-2)Man(a1-3)[Fuc(a1-2)[Gal(a1-3)]Gal(b1-4)GlcNAc(b1-2)Man(a1-6)]Man(b1-4)GlcNAc(b1-4)GlcNAc
# How it was run: as §1
# [5] = biological target: Fuc(a1-2)[Gal(a1-3)]Gal(b1-4)GlcNAc(b1-3)[Fuc(a1-2)[Gal(a1-3)]Gal(b1-4)GlcNAc(b1-6)]GalNAc
# How it was run: as §1
# [6] = biological target: Fuc(a1-2)[Gal(a1-3)]Gal(b1-4)GlcNAc(b1-6)GalNAc
# How it was run: as §1
# [7] = biological target: Fuc(a1-2)[GalNAc(a1-3)]Gal(b1-3)GlcNAc(b1-2)Man(a1-3)[Fuc(a1-2)[GalNAc(a1-3)]Gal(b1-3)GlcNAc(b1-2)Man(a1-6)]Man(b1-4)GlcNAc(b1-4)GlcNAc
# How it was run: as §1
# [8] = biological target: Fuc(a1-2)[GalNAc(a1-3)]Gal(b1-4)GlcNAc(b1-2)Man(a1-3)[Fuc(a1-2)[GalNAc(a1-3)]Gal(b1-4)GlcNAc(b1-2)Man(a1-6)]Man(b1-4)GlcNAc(b1-4)[Fuc(a1-6)]GlcNAc
# How it was run: as §1
# [9] = biological target: Fuc(a1-2)[GalNAc(a1-3)]Gal(b1-4)GlcNAc(b1-3)Gal(b1-4)GlcNAc(b1-3)Gal(b1-4)GlcNAc
# How it was run: as §1
# [10] = biological target: Fuc(a1-3)[Gal(b1-4)]GlcNAc(b1-3)Gal(b1-3)[Fuc(a1-4)]GlcNAc
# How it was run: as §1
# [11] = biological target: Fuc(a1-3)[Gal3S(b1-4)]GlcNAc6S
# How it was run: as §1
# Fuc(a1-4)GlcNAc = biological target: Fuc(a1-4)GlcNAc
# How it was run: as §1
# Gal(a1-2)Gal = biological target: Gal(a1-2)Gal
# How it was run: as §1
# Gal(b1-2)Gal = biological target: Gal(b1-2)Gal
# How it was run: as §1
# [12] = biological target: Gal(b1-3)GlcNAc(b1-3)Gal(b1-4)GlcNAc(b1-2)[Gal(b1-3)GlcNAc(b1-3)Gal(b1-4)GlcNAc(b1-6)]Man(a1-6)[Gal(b1-3)GlcNAc(b1-3)Gal(b1-4)GlcNAc(b1-2)Man(a1-3)]Man(b1-4)GlcNAc(b1-4)[Fuc(a1-6)]GlcNAc
# How it was run: as §1
# [13] = biological target: Gal(b1-3)[Fuc(a1-4)]GlcNAc
# How it was run: as §1
# [14] = biological target: Gal(b1-3)[Neu5Ac(b2-6)]GalNAc
# How it was run: as §1
# [15] = biological target: Gal(b1-4)GlcNAc(b1-2)Man(a1-6)[GlcNAc(b1-2)Man(a1-3)]Man(b1-4)GlcNAc(b1-4)GlcNAc
# How it was run: as §1
# [16] = biological target: Gal(b1-4)GlcNAc(b1-3)Gal(b1-4)GlcNAc(b1-2)Man(a1-3)[Gal(b1-4)GlcNAc(b1-3)Gal(b1-4)GlcNAc(b1-2)Man(a1-6)]Man(b1-4)GlcNAc(b1-4)GlcNAc
# How it was run: as §1
# [17] = biological target: Gal(b1-4)GlcNAc(b1-3)Gal(b1-4)GlcNAc(b1-3)Gal(b1-4)GlcNAc(b1-2)Man(a1-3)[Gal(b1-4)GlcNAc(b1-3)Gal(b1-4)GlcNAc(b1-3)Gal(b1-4)GlcNAc(b1-2)Man(a1-6)]Man(b1-4)GlcNAc(b1-4)GlcNAc
# How it was run: as §1
# [18] = biological target: Gal(b1-4)GlcNAc(b1-3)Gal(b1-4)GlcNAc(b1-3)Gal(b1-4)GlcNAc(b1-3)Gal(b1-4)GlcNAc(b1-3)Gal(b1-4)GlcNAc(b1-2)Man(a1-3)[Gal(b1-4)GlcNAc(b1-3)Gal(b1-4)GlcNAc(b1-3)Gal(b1-4)GlcNAc(b1-3)Gal(b1-4)GlcNAc(b1-3)Gal(b1-4)GlcNAc(b1-2)Man(a1-6)]Man(b1-4)GlcNAc(b1-4)GlcNAc
# How it was run: as §1
# [19] = biological target: Gal(b1-4)GlcNAc(b1-3)Gal(b1-4)GlcNAc(b1-3)Gal(b1-4)GlcNAc(b1-3)Gal(b1-4)GlcNAc(b1-3)Gal(b1-4)GlcNAc(b1-2)[Gal(b1-4)GlcNAc(b1-3)Gal(b1-4)GlcNAc(b1-3)Gal(b1-4)GlcNAc(b1-3)Gal(b1-4)GlcNAc(b1-3)Gal(b1-4)GlcNAc(b1-6)]Man(a1-6)[Gal(b1-4)GlcNAc(b1-3)Gal(b1-4)GlcNAc(b1-3)Gal(b1-4)GlcNAc(b1-3)Gal(b1-4)GlcNAc(b1-3)Gal(b1-4)GlcNAc(b1-2)Man(a1-3)]Man(b1-4)GlcNAc(b1-4)[Fuc(a1-6)]GlcNAc
# How it was run: as §1
# [20] = biological target: Gal(b1-4)GlcNAc(b1-3)[Fuc(a1-3)GlcNAc(b1-6)]Gal(b1-4)Glc
# How it was run: as §1
# Gal3S(b1-4)Glc6S = biological target: Gal3S(b1-4)Glc6S
# How it was run: as §1
# GalNAc(b1-4)GlcNAc = biological target: GalNAc(b1-4)GlcNAc
# How it was run: as §1
# GalNAc(b1-4)GlcNAc6S = biological target: GalNAc(b1-4)GlcNAc6S
# How it was run: as §1
# [21] = biological target: GlcNAc(b1-2)[GlcNAc(b1-4)]Man(a1-3)[GlcNAc(b1-4)][GlcNAc(b1-2)[GlcNAc(b1-6)]Man(a1-6)]Man(b1-4)GlcNAc(b1-4)[Fuc(a1-6)]GlcNAc
# How it was run: as §1
# [22] = biological target: GlcNAc(b1-3)Gal(b1-4)GlcNAc(b1-2)[GlcNAc(b1-3)Gal(b1-4)GlcNAc(b1-6)]Man(a1-6)[GlcNAc(b1-3)Gal(b1-4)GlcNAc(b1-2)Man(a1-3)]Man(b1-4)GlcNAc(b1-4)GlcNAc
# How it was run: as §1
# [23] = biological target: GlcNAc(b1-3)Gal(b1-4)GlcNAc(b1-3)Gal(b1-4)GlcNAc(b1-2)Man(a1-3)[GlcNAc(b1-3)Gal(b1-4)GlcNAc(b1-3)Gal(b1-4)GlcNAc(b1-2)Man(a1-6)]Man(b1-4)GlcNAc(b1-4)GlcNAc
# How it was run: as §1
binder,measurement,setting,value
Als3-41 (Candida albicans) (protein) KTITGVFNSFNSLTWSNAATYNYKGPGTPTWNAVLGWSLDGTSASPGDTFTLNMPCVFKFTTSQTSVDLTAHGVKYATCQFQAGEEFMTFSTLTCTVSNTLTPSIKALGTVTLPLAFNVGGTGSSVDLEDSKCFTAGTNTVTFNDGGKKISINVDFERSNVDPKGYLTDSRVIPSLNKVSTLFVAPQCANGYTSGTMGFANTYGDVQIDCSNIHVGITKGLNDWNYPVSSESFSYTKTCSSNGIFITYKNVPAGYRPFVDAYISATDVNSYTLSYANEYTCAGGYWQRAPFTLRWTGYRNSDAGSNGIVIVATTRTVTDSTTAVTTLPFDPNRDKTKTIEILKPIPTTTITTSYVGVTTSYLTKTAPIGETATVIVD,glycan array binding signal (z-score),Fuc(a1-2)Gal(b1-3)GlcNAc,-0.256
same,glycan array binding signal (z-score),[1],-0.306
same,glycan array binding signal (z-score),[2],-0.317
same,glycan array binding signal (z-score),[3],-0.047
same,glycan array binding signal (z-score),[4],-0.283
same,glycan array binding signal (z-score),[5],1.91
same,glycan array binding signal (z-score),[6],-0.229
same,glycan array binding signal (z-score),[7],-0.203
same,glycan array binding signal (z-score),[8],-0.001
same,glycan array binding signal (z-score),[9],1.63
same,glycan array binding signal (z-score),[10],-0.315
same,glycan array binding signal (z-score),[11],1.6
same,glycan array binding signal (z-score),Fuc(a1-4)GlcNAc,7.63
same,glycan array binding signal (z-score),Gal(a1-2)Gal,-0.006
same,glycan array binding signal (z-score),Gal(b1-2)Gal,-0.182
same,glycan array binding signal (z-score),[12],0.669
same,glycan array binding signal (z-score),[13],-0.315
same,glycan array binding signal (z-score),[14],-0.359
same,glycan array binding signal (z-score),[15],-0.102
same,glycan array binding signal (z-score),[16],6.2
same,glycan array binding signal (z-score),[17],2.56
same,glycan array binding signal (z-score),[18],1.05
same,glycan array binding signal (z-score),[19],-0.117
same,glycan array binding signal (z-score),[20],-0.31
same,glycan array binding signal (z-score),Gal3S(b1-4)Glc6S,-0.151
same,glycan array binding signal (z-score),GalNAc(b1-4)GlcNAc,0.551
same,glycan array binding signal (z-score),GalNAc(b1-4)GlcNAc6S,1.79
same,glycan array binding signal (z-score),[21],-0.311
same,glycan array binding signal (z-score),[22],1.97
same,glycan array binding signal (z-score),[23],2.21
